# Reference: PubChem BioAssay AID504434 (National Center for Advancing Translational Sciences (NCATS), 2011)
# Inconclusive results are not listed. The source made the active and inactive calls. Calls follow the shape of the dose curve; as a rule, active = well fitted curve in the direction sought with a large enough effect; inconclusive = small, poorly fitted or top-dose-only effect, or effect the other way, or another doubt; inactive = no such curve, though single readings can be large or run the other way.
# Test: Secondary Assay for lipid storage modulators: AML12 cell LDSA assay for probe SAR
# Details: AML12 lipid droplet accumulation, BODIPY 493/503 imaging, oleate
# Source text: NIH Molecular Libraries Probe Production Centers Network [MLPCN] NIH Chemical Genomics Center [NCGC] MLPCN Grant: 1 R03 MH085686-01 Assay Submitter (PI): Beller, Mathias; Max-Planck-Institut fur Biophysikalische Chemie NCGC Assay Overview: Storing lipids as a reservoir for energy or the anabolism of elementary metabolites is a common feature of probably all cells and is conserved from bacteria to humans. The universal cellular lipid storage organelle is the so-called lipid storage droplet (LD). Although ubiquitous, LDs share a simple structure composed of a hydrophobic core that harbors the storage lipids, which is shielded by a droplet-specific phospholipid monolayer to which proteins are attached. The current model of LD biogenesis involves an incorporation of the lipid core into the membrane leaflets of the endoplasmic reticulum (ER) followed by a subsequent budding-like maturation of a LD, which ultimately pinches off. […]
# NCGC Assay Protocol Summary: The assay was performed with AML12 cells, using an oleic acid feeding protocol similar to the S3 assay. […] Fluorescence was detected by excitation of the fluorophores with a 488-nm laser on an Acumen Explorer (TTP Lab Tech). […] Cells were detected using channel 3 (575-640 nm) with 5-um width and 100-um depth filters. The ratio of the number of objects in PMT channel 2 over the number of objects in PMT channel 3 was also calculated. […]
compound,measurement,value
CCC/C=C/C/C=C/C=C/C=N/NN=O,Potency,499 nM (active)
